# Results as given in PMC10726135, “HNF4α isoforms regulate the circadian balance between carbohydrate and lipid metabolism in the liver”.
# The full ranking holds about 18,000 sequences; the median of “log2 normalized intensity” is about 0.36, and the highest 2% start at about 7.3. The full list was thinned out, with the highest values kept by preference.
# Target: T1, HNF4alpha8 (COS-7 nuclear extract) (Homo sapiens, UniProt P41235-5 1-452)
# T1 sequence: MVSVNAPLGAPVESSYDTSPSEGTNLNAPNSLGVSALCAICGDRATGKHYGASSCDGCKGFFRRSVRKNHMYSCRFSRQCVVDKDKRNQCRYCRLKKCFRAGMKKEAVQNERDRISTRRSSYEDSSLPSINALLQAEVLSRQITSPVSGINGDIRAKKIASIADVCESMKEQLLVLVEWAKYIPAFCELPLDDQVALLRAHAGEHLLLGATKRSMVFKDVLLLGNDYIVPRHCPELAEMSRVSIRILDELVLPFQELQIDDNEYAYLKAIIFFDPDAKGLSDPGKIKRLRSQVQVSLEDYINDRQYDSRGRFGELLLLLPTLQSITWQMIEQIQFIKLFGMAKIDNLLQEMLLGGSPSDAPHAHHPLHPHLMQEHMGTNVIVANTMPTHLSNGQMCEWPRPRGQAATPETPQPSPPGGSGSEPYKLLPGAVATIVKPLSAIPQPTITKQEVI
# Test: protein-binding microarray; COS-7 nuclear extract on double-stranded Agilent 4x180k PBM; binding buffer, salt, pH and temperature not given in the material; high values mean tight binding
# Settings: chain copies: 2; label: 3' end of strand 1 on the slide; dsDNA, one strand shown
# How it was run: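 Binding signal is the background-corrected, normalized gProcessedSignal calculated by Agilent software. It was measured by applying nuclear extracts of COS-7 cells transiently transfected with a human HNF4α isoform expression vector to a custom Agilent SurePrint G3 4x180k array of ~44,000 double-stranded ~60-nt test sequences in quadruplicate, then imaging bound HNF4α on an Agilent G2565CA scanner at 2-µm resolution.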
row,Sequence,binding signal [log2 normalized intensity]
1,CTTTGGACTTGAATTATCCTTATGGTCTCTGCCTAGGGAGATTAGAGTATCGGTCGA,0.611
2,AGGTGACCTTTGCTCCGGTTCCCAATAAGTGCCTAGGGAGATTAGAGTATCGGTCGA,5.71
3,ACTCATTTCACATTGGTGCCCTTTGCCTTTGCCTAGGGAGATTAGAGTATCGGTCGA,4.99
4,ACTGCTCCAGTGGACATTGGCCCTTTGACCGCCTAGGGAGATTAGAGTATCGGTCGA,6.76
5,CTCCAAACATCTTTGGTATGGACTGATATTGCCTAGGGAGATTAGAGTATCGGTCGA,1.85
6,CTTATCTACTTTAAGATTTGACCCTTGGCCGCCTAGGGAGATTAGAGTATCGGTCGA,7.78
7,CCCTCAGAGCTCAGATGAACTTTGCCTTAGGCCTAGGGAGATTAGAGTATCGGTCGA,6.28
8,CAATCCAGAAGGCGCTGAACTTTGCCTTGTGCCTAGGGAGATTAGAGTATCGGTCGA,5.04
9,TATGTCTCTCCTATTCAGGTATTTGCTCTGGCCTAGGGAGATTAGAGTATCGGTCGA,0.488
10,AGTTATATCTTACCTCCTTCTCCCCCATGCGCCTAGGGAGATTAGAGTATCGGTCGA,4.73
11,AGATCAGATGGGGTGAACTTTGGACCACATGCCTAGGGAGATTAGAGTATCGGTCGA,8.04
12,ACTGCTTACCCTGCAGTGTGACCTTTGCCTGCCTAGGGAGATTAGAGTATCGGTCGA,8.52
13,ATGTTAGGCTGGAAAACTGGGCTGTTATTTGCCTAGGGAGATTAGAGTATCGGTCGA,0.577
14,TCAGCCTTAACTCAAAAGGCCAAAGTCCAAGCCTAGGGAGATTAGAGTATCGGTCGA,9.11
15,GATGCTAGGTTTGTGAGTCCAAAGGTCAGCGCCTAGGGAGATTAGAGTATCGGTCGA,9.81
16,AAGGCATGGGACCTTTGCCCTTCTTGTTAAGCCTAGGGAGATTAGAGTATCGGTCGA,5.47
17,ATCAAGGATTTTTTCTTGGACTTTGGTCATGCCTAGGGAGATTAGAGTATCGGTCGA,8.58
18,CCCATCCGCAGTGGGAGAGCAAGGGTCAAGGCCTAGGGAGATTAGAGTATCGGTCGA,4.51
19,TCTAGATGGGGTTGAGCAGACTAAAGGACTGCCTAGGGAGATTAGAGTATCGGTCGA,-0.482
20,AGGCCGGTTGGCCAGGTTCCTCCACCGTCAGCCTAGGGAGATTAGAGTATCGGTCGA,-0.785
21,CTCATGTGGTCCTAAAATTGACCTTTGATCGCCTAGGGAGATTAGAGTATCGGTCGA,11
22,AACCTTTGCCCCAGCTGTCACCCAGCCAGAGCCTAGGGAGATTAGAGTATCGGTCGA,4.16

row,Sequence,binding signal [log2 normalized intensity]
1,GCCACATCCTGTCTCCTTTAACCTTCATTCGCCTAGGGAGATTAGAGTATCGGTCGA,1.97
2,GTGCTCCTCCCCATCTCAGCCTCTCAGGTCGCCTAGGGAGATTAGAGTATCGGTCGA,1.84
3,TGGAGCATGACCCTTTGCAGGTGGGAGAGGGCCTAGGGAGATTAGAGTATCGGTCGA,0.928
4,GTGCACTTTGACCCTGCTGTAGTGTGTAAGGCCTAGGGAGATTAGAGTATCGGTCGA,5.69
5,TTGAAAGTTTGGTGGACTTTGGCCGTGAAGGCCTAGGGAGATTAGAGTATCGGTCGA,7.64
6,CTTTGCCCTCCCTAAATCCAGAGGTATTTGGCCTAGGGAGATTAGAGTATCGGTCGA,2.04
7,GAGGCTCAGACCTGACCTTTGGATTCCCAGGCCTAGGGAGATTAGAGTATCGGTCGA,7.11
8,TGAGTATCCAAAGGTCAGTGACAAATGTCAGCCTAGGGAGATTAGAGTATCGGTCGA,4.51
9,CCCAGGGACTTTGGCCTTACTTGGCCTGTTGCCTAGGGAGATTAGAGTATCGGTCGA,3.01
10,CAGGTGGGAGGGGTGGACTTTGGCTTTTCCGCCTAGGGAGATTAGAGTATCGGTCGA,6.31
11,TGCAGCCCTGCCACTCTTTTTTAGACTTTGGCCTAGGGAGATTAGAGTATCGGTCGA,4.39
12,TGAGGGGACAAAGTTCGTGGAAAGTGGAAGGCCTAGGGAGATTAGAGTATCGGTCGA,3.11
13,CAGTCACAGCAGTGGACTTTGACCTTGGCAGCCTAGGGAGATTAGAGTATCGGTCGA,9.69
14,AAACAATGACCTCTGCACCCTTCCCTGAGTGCCTAGGGAGATTAGAGTATCGGTCGA,4.47
15,TAGGAGACTGTCTTAGGAAAGAACAGGTCAGCCTAGGGAGATTAGAGTATCGGTCGA,0.841
16,CTAGTTCATTAAACATGTTTACTCTGGTCCGCCTAGGGAGATTAGAGTATCGGTCGA,1.59
17,GAGCACTCATTCCTATTCGGTGCTGACCTTGCCTAGGGAGATTAGAGTATCGGTCGA,3.97
18,CTAGCCCCGCCCAGATGTCTGGCTAAGACCGCCTAGGGAGATTAGAGTATCGGTCGA,3.43
19,AACACAGGTGACCTTTGCTCCGGTTCCCAAGCCTAGGGAGATTAGAGTATCGGTCGA,7.12
20,CTCATGTGGTCCTAAGACTGACCTTTGATCGCCTAGGGAGATTAGAGTATCGGTCGA,10.6
21,AGTGTGTAAGTATGCTCACTGACCTCTGCCGCCTAGGGAGATTAGAGTATCGGTCGA,3.94
22,ATCCCCCACACCGAGATAGTAGAGATAGTGGCCTAGGGAGATTAGAGTATCGGTCGA,2.5

row,Sequence,binding signal [log2 normalized intensity]
1,CTCCAACTGCTCCTCTTCAACTGATTCTTGGCCTAGGGAGATTAGAGTATCGGTCGA,-0.845
2,CCTTTTTGGAATGTGTTTGCATGACTCATAGCCTAGGGAGATTAGAGTATCGGTCGA,1.5
3,CTGGATGACCTTTGTCCTGGCACAACTGGAGCCTAGGGAGATTAGAGTATCGGTCGA,6.78
4,CACCTGTGTCAACATGGACTTTGTTGTTTGGCCTAGGGAGATTAGAGTATCGGTCGA,4.99
5,CTGCCTTTCCCAGATGGATTGATAGACTTAGCCTAGGGAGATTAGAGTATCGGTCGA,0.78
6,TTGATTTAACATTTGTGATCTGGCACAAATGCCTAGGGAGATTAGAGTATCGGTCGA,0.366
7,GTGGTCCTAAGACTGACCTTTGATCATTTGGCCTAGGGAGATTAGAGTATCGGTCGA,9.52
8,CTCCTGACCTTTGGACTTGATAGAGTTTAAGCCTAGGGAGATTAGAGTATCGGTCGA,8.25
9,AAAGAGCCATGGACTGCTGACCTTTGAACCGCCTAGGGAGATTAGAGTATCGGTCGA,9.59
10,AACTGACACTTGTTTGAATTGTGATAATAAGCCTAGGGAGATTAGAGTATCGGTCGA,1.04
11,CTGACCTTTGCCCCCAGCCTCTCACAGTAGGCCTAGGGAGATTAGAGTATCGGTCGA,7.53
12,ATCAGAGCTGGATGTGAGTTATGACTACTTGCCTAGGGAGATTAGAGTATCGGTCGA,0.62
13,TCCAGTGGACATTGGCCCTTTGACCTTTAAGCCTAGGGAGATTAGAGTATCGGTCGA,8.05
14,TCTTGGAATGTTGAACCTTTCTTTGTCTTTGCCTAGGGAGATTAGAGTATCGGTCGA,2.31
15,CTGACAAGTATCTCGGTCAAACCTTTGACCGCCTAGGGAGATTAGAGTATCGGTCGA,6.35
16,GAATTCTTGACTTTGGACTTTCAAAAGTTAGCCTAGGGAGATTAGAGTATCGGTCGA,5.14
17,CAATCCTGGAGAAGGAGCACCAATGACCTTGCCTAGGGAGATTAGAGTATCGGTCGA,4.02
18,ATCTGACCTTTGGTTAACTTCTTAACTTGGGCCTAGGGAGATTAGAGTATCGGTCGA,3.5
19,AAGGGTCAAGGGTCATTTGTTTTTACAGACGCCTAGGGAGATTAGAGTATCGGTCGA,6.77
20,CCTCTTGCGTGTTATCTATGGAACATGGACGCCTAGGGAGATTAGAGTATCGGTCGA,2.5
21,GCAAACCTACCTGAACTTTGCCCCAGAGGAGCCTAGGGAGATTAGAGTATCGGTCGA,6.74
22,AGGTACTGGTAGCCTGGGCCCCAGGGGACGGCCTAGGGAGATTAGAGTATCGGTCGA,-0.625

row,Sequence,binding signal [log2 normalized intensity]
1,AAGTCCAAAGTTCTTGGCCAGGCATGGAGAGCCTAGGGAGATTAGAGTATCGGTCGA,2.75
2,TTCCTCCAGCCTGTCGGAATTTGCCCTGTGGCCTAGGGAGATTAGAGTATCGGTCGA,5.15
3,TAAGTCACTGGGCTGATGACCTTTGACTGAGCCTAGGGAGATTAGAGTATCGGTCGA,7.85
4,CACAGAGCAAAGGTCATGCATAGAAGTATGGCCTAGGGAGATTAGAGTATCGGTCGA,4.43
5,AGCAAACCTGTCTCTCTGCATTCCTCCTGGGCCTAGGGAGATTAGAGTATCGGTCGA,0.684
6,AATCATGGGCCCACAGATGATCAAAGGTCAGCCTAGGGAGATTAGAGTATCGGTCGA,7.91
7,GTACTTTGTACATGGGAATAGACATTCCAGGCCTAGGGAGATTAGAGTATCGGTCGA,1.99
8,GTGTTGACCTCTGGACCTCATCTTCCTCCCGCCTAGGGAGATTAGAGTATCGGTCGA,5.2
9,TGGTGCCCTCTGAGTGTTTGACCTTTCACCGCCTAGGGAGATTAGAGTATCGGTCGA,8.17
10,GTAGGGCAGAGGCCAGTTTGATCACAAGACGCCTAGGGAGATTAGAGTATCGGTCGA,-0.285
11,CATTCTACCCCTGTGGTTGACCTTTAGTCTGCCTAGGGAGATTAGAGTATCGGTCGA,8.33
12,AAACAGACCTCTCTCTCCCCAGACAGCCACGCCTAGGGAGATTAGAGTATCGGTCGA,2.71
13,GTGGAATTTGTGCTTATTTCCCATCAAGGAGCCTAGGGAGATTAGAGTATCGGTCGA,0.292
14,TAAGATTCTGGTCAAAGGTCAATGAAGCTCGCCTAGGGAGATTAGAGTATCGGTCGA,6.64
15,AAATACCCTCTTTAGGGTAGCCTGGGTTAAGCCTAGGGAGATTAGAGTATCGGTCGA,0.844
16,TTACTGGGGCCCATTGTATGAGGGTGAAGTGCCTAGGGAGATTAGAGTATCGGTCGA,0.972
17,GTGAACCTTTGTCCCGTTATGGCACCAAGAGCCTAGGGAGATTAGAGTATCGGTCGA,1.55
18,CTGACATTCTCCACTTGGTGACTGTCATTTGCCTAGGGAGATTAGAGTATCGGTCGA,0.274
19,CAAGAGTGACCTTTGCTCCAGTTCCCAATAGCCTAGGGAGATTAGAGTATCGGTCGA,6.59
20,TGCAGTGTCCATGGTGACCATGTGATGTGAGCCTAGGGAGATTAGAGTATCGGTCGA,1.26
21,TGATCCAGGGCAAAGGTCATAATTTGATCCGCCTAGGGAGATTAGAGTATCGGTCGA,6.94
22,AACTACAGTTGACCTTTGAACACCACAAGTGCCTAGGGAGATTAGAGTATCGGTCGA,8.13
